Results as given in PubChem BioAssay (NCATS).
Values joined by “and” are separate entries in the source; they are usually repeats but may differ in a detail not shown here. Equal values may be shown once. Inconclusive results are not listed. Some compounds were tested as several samples or in several runs, with calls that do not always agree. Active and inactive are the calls of the source. Calls come from the whole dose curve; as a rule, active = well fitted inhibition curve with a large enough effect; inconclusive = small, poorly fitted or top-dose-only effect; inactive = flat fitted curve, though single readings scatter.

What was measured:
CRL-7250 = normal cell line; assay: Cytotoxic Profiling of Annotated Libraries Using Quantitative High-Throughput Screening (AID 1296008); settings: Five cell lines viability, CellTiter-Glo ATP luminescence, 48-72 h; max response: active compounds read low; note: potency is the fitted concentration of half-maximal effect; for max response: % is set by controls: 0 for no effect and ±100 for the full control effect
In short: (§1)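 Compounds were pin-transferred onto cells and incubated 48 or 72 hr at 37 degree Celsius, 95% humidity. CellTiter-Glo was added, plates sat 10 min at room temperature, then ATP-coupled luminescence was imaged as the viability read-out.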

HaCat [1] = assay: as above; settings: Five cell lines viability, CellTiter-Glo ATP luminescence, 48-72 h; max response: active compounds read low
In short: as §1

KB-3-1 = assay: as above; settings: Five cell lines viability, CellTiter-Glo ATP luminescence, 48-72 h; max response: active compounds read low
In short: as §1

NIH3T3 = assay: as above; settings: Five cell lines viability, CellTiter-Glo ATP luminescence, 48-72 h; max response: active compounds read low
In short: as §1

HACAT [2] = assay: qHTS assay to identify novel small-molecules to repurpose for Merkel cell carcinoma treatment (AID 1296009); settings: MCC and control cell lines, CellTiter-Glo viability, 72 h; at 44.8 µM (top of the series) unless noted
In short: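 Cells exposed to NPC (8-point) and MIPE (11-point) compound dilutions for 72 hr at 37 degree celsius; viability read by CellTiter-Glo luminescence, normalized to no-cell and DMSO in-plate controls.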

JCK = assay: qHTS profiling for inhibitors of Plasmodium falciparum proliferation (AID 504749);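 note: 0% = DMSO vehicle and full inhibition = artemisinin control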; settings: P. falciparum in erythrocytes, SYBR Green DNA, 72 h; series mostly up to 28.7 µM
In short: (§2)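 P. falciparum-infected erythrocytes (0.3% parasitemia, 2.5% hematocrit final) were exposed to compounds for 72 h at 37 C in 5% CO2, then lysed with SYBR Green buffer overnight at room temperature; parasite DNA fluorescence was normalized to artemisinin and DMSO controls.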

N140 = assay: as above; settings: P. falciparum in erythrocytes, SYBR Green DNA, 72 h; series mostly up to 28.7 µM
In short: as §2

P94_40 = assay: as above; settings: P. falciparum in erythrocytes, SYBR Green DNA, 72 h; series mostly up to 28.7 µM
In short: as §2

PAD = assay: as above; settings: P. falciparum in erythrocytes, SYBR Green DNA, 72 h; series mostly up to 28.7 µM
In short: as §2

PC15 = assay: as above; settings: P. falciparum in erythrocytes, SYBR Green DNA, 72 h; series mostly up to 28.7 µM
In short: as §2

PC26 = assay: as above; settings: P. falciparum in erythrocytes, SYBR Green DNA, 72 h; series mostly up to 28.7 µM
In short: as §2

PC49 = assay: as above; settings: P. falciparum in erythrocytes, SYBR Green DNA, 72 h; series mostly up to 28.7 µM
In short: as §2

SC27B = assay: as above; settings: P. falciparum in erythrocytes, SYBR Green DNA, 72 h; series mostly up to 28.7 µM
In short: as §2

TAB109 = assay: as above; settings: P. falciparum in erythrocytes, SYBR Green DNA, 72 h; series mostly up to 28.7 µM
In short: as §2

TAB113 = assay: as above; settings: P. falciparum in erythrocytes, SYBR Green DNA, 72 h; series mostly up to 28.7 µM
In short: as §2

TAB165 = assay: as above; settings: P. falciparum in erythrocytes, SYBR Green DNA, 72 h; series mostly up to 28.7 µM
In short: as §2

W2 = assay: as above; settings: P. falciparum in erythrocytes, SYBR Green DNA, 72 h; series mostly up to 28.7 µM
In short: as §2
Note: nearly all actives have a fitted effect of over 60% in size.

COc1cc2c(cc1OC)[C@@H]1Cc3ccc(OC)c(OC)c3CN1CC2
inactive: max response (CRL-7250) -7.12% | max response (HaCat [1]) -3.71% | max response (KB-3-1) -25.3% | max response (NIH3T3) -3.25%

CNC(=O)c1cc(COc2nnc(Nc3ccc(Cl)cc3)c3ccoc23)ccn1
inactive: max response (CRL-7250) -22.5% | max response (HaCat [1]) 1.3% | max response (KB-3-1) -2.71% | max response (NIH3T3) -16.8%

Oc1ccc(C=Cc2cc(O)cc(O)c2)cc1
inactive: max response (CRL-7250) -12.2% | max response (HaCat [1]) -24.3% | max response (KB-3-1) -2.23%

Cc1ccc(S(=O)(=O)Nc2nc3ccccc3nc2Nc2ccc3nsnc3c2)cc1
inactive: max response (CRL-7250) -6.76% | outcome (KB-3-1) | max response (NIH3T3) -28.1%
active: Potency (HaCat [1]) 14.4 µM

CNc1nc(Nc2ccc(C(=O)N3CCOCC3)cc2OC)ncc1Cl
inactive: max response (CRL-7250) 2.63% and -2.16% | outcome (HaCat [1]) | max response (KB-3-1) -5.95% | outcome (KB-3-1) | outcome (HACAT [2])

COc1cc(CNC(=O)CCCCC=CC(C)C)ccc1O
inactive: max response (CRL-7250) -19.8% | max response (HaCat [1]) 3.92% | max response (KB-3-1) -24.7%
active: Potency (NIH3T3) 10.5 µM

CC(=O)O[C@]1(C(C)=O)CC[C@H]2[C@@H]3C=C(Cl)C4=CC(=O)[C@@H]5C[C@H]5[C@]4(C)[C@@H]3CC[C@@]21C
inactive: outcome (CRL-7250) | max response (HaCat [1]) -0.438% | outcome (KB-3-1) | outcome (NIH3T3)

CC(C)c1onc(-c2c(Cl)cccc2Cl)c1COc1ccc(C=Cc2cccc(C(=O)O)c2)c(Cl)c1
inactive: max response (CRL-7250) -1.7% | max response (HaCat [1]) -7.35% | max response (KB-3-1) 6.78% | max response (NIH3T3) 4.7%

CCCCC[C@H](O)C=C[C@H]1[C@H](O)CC(=O)[C@H]1CCCCCCC(=O)O
inactive: max response (CRL-7250) -0.21% | max response (HaCat [1]) -1.7% | max response (KB-3-1) -2.88% | max response (NIH3T3) -0.203%

CN(C)c1ccc(-c2nc3ncc(Cl)c(N4CCN(CC(=O)Nc5nccs5)CC4)c3[nH]2)cc1
active: Potency (KB-3-1) 2 µM
inactive: max response (CRL-7250) -24% | outcome (HaCat [1]) | outcome (KB-3-1) | outcome (HACAT [2]) inactive [at 17.4 µM]

Cc1csc(-c2nnc(Nc3ccc(Oc4ncccc4-c4ccnc(N)n4)cc3)c3ccccc23)c1
active: Potency (HaCat [1]) 0.148 µM
inactive: max response (CRL-7250) -3.89% and -3.06%

C=CC(=O)Nc1cccc(Sc2nc(Nc3ccc(N4CCN(C)CC4)cc3)ncc2Cl)c1
active: Potency (CRL-7250) 33.2 µM | Potency (HaCat [1]) 5.8 µM

COc1ccc(Cn2ccc3ccc(C(=O)NO)cc32)cc1
inactive: max response (CRL-7250) -16.1% and -2.36% | max response (HaCat [1]) -11.8% | outcome (HaCat [1]) | max response (KB-3-1) 8.71% | outcome (KB-3-1) | outcome (HACAT [2])

O=C(c1ccc(C(=O)N2CCC(N3CCCC3)CC2)c(Nc2ccccc2)c1)N1CCC(N2CCCC2)CC1
inactive: max response (CRL-7250) -2.66% and 0.948% | outcome (HaCat [1]) | max response (KB-3-1) -1.29% and -4.53% | max response (NIH3T3) -1.45% | outcome (NIH3T3) | outcome (HACAT [2])

O=C1NC(=O)C(c2cnc3ccccn23)=C1c1cn2c3c(cccc13)CN(C(=O)N1CCOCC1)CC2
inactive: max response (HaCat [1]) -40.4% | max response (NIH3T3) -24.9%
active: Potency (CRL-7250) 0.0166 µM

CC(=O)NCCC(=O)N[C@@H](CCC(N)=O)C(=O)N[C@@H](CO)C(=O)N[C@@H](CCC(N)=O)C(=O)N[C@@H](CCC(N)=O)C(=O)N[C@H](C(=O)N[C@@H](Cc1ccccc1)C(=O)N[C@]1(C)CCCCCCC=CCCC[C@@](C)(C(=O)N[C@@H](CCC(N)=O)C(=O)N[C@@H](CC(N)=O)C(N)=O)NC(=O)[C@H](CC(C)C)NC(=O)[C@H](CC(C)C)NC(=O)[C@@H](CCCNC(=N)N)NC(=O)[C@H](Cc2c[nH]c3ccccc23)NC(=O)[C@H](CC(C)C)NC(=O)[C@H](CC(N)=O)NC1=O)[C@H](C)O
inactive: max response (CRL-7250) 1.13% | outcome (HaCat [1]) | outcome (KB-3-1) | max response (NIH3T3) 0.272% | outcome (HACAT [2])

C[C@@H]1CCO[C@H]2Cn3cc(C(=O)NCc4ccc(F)cc4F)c(=O)c(O)c3C(=O)N12
inactive: outcome (CRL-7250) | outcome (HaCat [1]) | max response (KB-3-1) -10.6% and -26.2% | max response (NIH3T3) -1.73% | outcome (HACAT [2])
active: Potency (NIH3T3) 20.6 µM

C[C@@H](NC(=O)c1ncnc(N)c1Cl)c1ncc(C(=O)Nc2cc(C(F)(F)F)c(Cl)cn2)s1
inactive: max response (CRL-7250) -9.83% | outcome (HaCat [1]) | outcome (KB-3-1) | max response (NIH3T3) -5.83% and 1.58% | outcome (HACAT [2])

Cc1ccc(S(=O)(=O)OCC(=O)Nc2ccc(C(=O)O)c(O)c2)cc1
inactive: max response (CRL-7250) -2.75% | outcome (HaCat [1]) | outcome (KB-3-1) | max response (NIH3T3) -0.735% | outcome (HACAT [2])

CN1CC(=O)N2C(Cc3c([nH]c4ccccc34)[C@H]2c2ccc3c(c2)OCO3)C1=O (stereo not given in full)
inactive: outcome (JCK) | Potency (N140) | Potency (P94_40) | Potency (PAD) | outcome (PC15) | Potency (PC26) | outcome (PC49) | Potency (SC27B) | Potency (TAB109) | Potency (TAB113) | Potency (TAB165) | Potency (W2) | max response (CRL-7250) -5.59% | max response (HaCat [1]) 4.52% | max response (KB-3-1) -12.7%

CCC=CC[C@H]1C(=O)CC[C@@H]1CC(=O)OC
inactive: max response (CRL-7250) -0.832% | outcome (HaCat [1]) | outcome (KB-3-1) | outcome (HACAT [2])

CO[C@H]1C=CO[C@@]2(C)Oc3c(C)c(O)c4c(O)c(c(C=NN5CCN(C)CC5)c(O)c4c3C2=O)NC(=O)C(C)=CC=C[C@H](C)[C@H](O)[C@@H](C)[C@@H](O)[C@@H](C)[C@H](OC(C)=O)[C@H]1C
inactive: max response (CRL-7250) -4.52% | outcome (HaCat [1]) | max response (KB-3-1) 0.835% | max response (NIH3T3) -3.12% | outcome (HACAT [2]) inactive [at 9.27 µM]
